Test results taken from PubChem BioAssay AID720533 (National Center for Advancing Translational Sciences (NCATS), 2013).
Several values for one entry are separate records, joined by “and”; a condition that tells them apart may be missing. Identical values can stand only once. Hit rate of the full screen: of about 18,000 compounds, about 750 (4.2%) were called active. Not shown: some 13% with an inconclusive outcome. Calls come from the whole dose curve; tested in HEK293 cells. This excerpt belongs to a sample that is enriched for actives. Starred links: 1 amine or outer side, 2 acyl side, 3 side chain; linkers in the order of their positions; H or OH if unused. Positions of bridges follow the written chain, without caps; N, C: chain ends. Non-standard residues stand in square brackets, D forms with d. Residues, ends and D or L forms follow the SMILES beside them. *: point of attachment. X15 = NC1=N[C@@H]([C@H](N[*:1])C(=O)[*:2])C[C@H](O)N1; ΔAla(Z-3-ureido) = NC(=O)N/C=C(\N)C(=O)O; β3hOrn = NCCC[C@H](N)CC(=O)*; Dap = NC[C@H](N)C(=O)O

experiment: qHTS for Inhibitors of binding or entry into cells for Lassa Virus; conditions: Lassa virus pseudotyped entry inhibition, cell-based qHTS; series mostly up to 49.2 µM; activity change, negative = inhibition: at the top concentration
% is set by controls: 0 for no effect and ±100 for the full control effect; potency is the fitted concentration of half-maximal effect.

Compound	activity change, negative = inhibition	Potency
NCCCNCCCCN(CCCN)/[N+]([O-])=N/O	3.12% (inactive)	–
CCCCC/C=C\C[C@H](O)/C=C/C=C/C=C/[C@@H](O)CCCC(=O)O	6.82% (inactive)	–
CO[C@@H]1C[C@@H](C[C@H]2CC[C@H](C)[C@@H]([C@@H](C)C(=O)O)O2)O[C@]2(O[C@](C)([C@H]3CC[C@@](C)(C4OC([C@H]5O[C@@](O)(CO)[C@H](C)C[C@@H]5C)C[C@@H]4C)O3)C[C@H]2C)[C@@H]1C (stereo partly drawn)	–	3.16 µM (active)
COc1cccc([C@@H]2Oc3ccc(Br)cc3C(=O)[C@H]2OC(=O)NCCc2ccc(OC)c(OC)c2)c1	33% (inactive)	–
COc1ccccc1-c1ccnc(-n2ncc(C(=O)NCCCN3CCOCC3)c2C)n1	3.84% (inactive)	–
Cc1c2ccc(N(C)c3ccnc(Nc4cccc(S(N)(=O)=O)c4)n3)cc2nn1C	-0.986% (inactive)	–
COc1ccc(CC(N)C(=O)NC2C(O)[C@H](n3cnc4c(N(C)C)ncnc43)O[C@@H]2CO)cc1 (stereo partly drawn)	–	3.98 µM (active)
c1ccc2c(c1)[I+]c1ccccc1-2	–	0.891 µM (active)
CC(C)[C@@H](OCc1ccccc1)[C@H](C)C=NOC[C@@H](C)[C@H](OCc1ccccc1)C(C)C	8.86% [at 8.59 µM] (inactive)	–
C[C@@]12CC[C@H]3[C@@H](CC[C@]4(O)C[C@H](O)CC[C@@]34C=O)[C@]1(O)CC[C@@H]2C1=CC(=O)OC1	–	1.26 µM (active)
CNc1ncnc2ccc(-c3cccc(NS(C)(=O)=O)c3)cc12	-5.28% (inactive)	–
COC(=O)CC1c2ccccc2C(Cc2ccc(OC)cc2)=C(C)N1C(=O)OC (stereo not drawn)	25.9% [at 8.59 µM] (inactive) and -25.2% [at 8.59 µM] (inactive)	–
COc1ccc(O[C@H]2C=C[C@@H](c3ccccc3)O[C@H]2CON=C[C@@H](C)[C@H](OCc2ccccc2)C(C)C)cc1	-25.5% [at 8.59 µM] (inactive)	–
O=C(O)C1=CCCN(CCON=C(c2ccccc2)c2ccccc2)C1	inactive	–
O=C(/C=C/c1cccc(F)c1)NC1CC1	9.73% (inactive)	–
OCC1CCCN(c2nc3cc4c(cc3cc2CNCc2cccs2)OCO4)C1 (stereo not drawn)	-0.156% (inactive)	–
COc1ccc(C2CC(=O)Oc3ccc(C(C)(C)C)cc32)cc1 (stereo not drawn)	-3.99% (inactive)	–
COc1ccc(NC(=O)C[C@H]2C(=O)N(CCc3ccccc3)C[C@@H]2C)cc1	-3.95% (inactive)	–
C=CCOC(=O)C(=C)C	-1% (inactive)	–
O=c1[nH]c(=O)c2nc3ccccc3nc2[nH]1	4.84% (inactive)	–
CCOc1ccc(NS(=O)(=O)c2ccc(N)cc2)nn1	2.16% (inactive)	–
Cc1ccc(-c2nn(CC(C)(C)C)c3ncnc(N)c23)cc1	-24.1% (inactive)	–
O=c1cc(-c2ccc(O)cc2)oc2c([C@@H]3O[C@H](CO)[C@@H](O)[C@H](O)[C@H]3O)c(O)cc(O)c12	-0.528% (inactive)	–
COC1=C[C@H](C(=O)NCCNC(C)=O)[C@H](C)[C@@H](c2ccccc2)CC1=O	-0.439% [at 8.59 µM] (inactive)	–
COC(=O)c1c(OCc2ccc(F)cc2)cc(=O)n2c1CCN(Cc1ccc3cccnc3c1)CC2	-12.1% (inactive)	–
O=C(C1CCCCC1)N1C[C@@H](n2cc(C3CC3)nn2)[C@@H](O)C[C@@H]1c1ccccc1	inactive	–

Compound	activity change, negative = inhibition	Potency
COC12CC[C@@]3(C[C@@H]1C(C)(O)C(C)(C)C)[C@H]1Cc4ccc(O)c5c4[C@@]3(CCN1CC1CC1)[C@H]2O5 (stereo partly drawn)	–	28.2 µM (active)
O=C(C=Cc1ccccc1)Nc1cccc(C(=O)N2CCCCC2)c1	28.6% (inactive)	–
Cc1cccc(CNc2ccnc(-c3cccnc3)n2)c1	-0.505% (inactive)	–
CCCN(C/C=C/I)C1CCc2ccc(O)cc2C1 (stereo not drawn)	3.69% (inactive)	–
C=CCC(C)(O)c1ccco1 (stereo not drawn)	-0.27% (inactive)	–
NNc1nnc(Cc2ccncc2)c2ccccc12	-16.1% (inactive)	–
Oc1ccc(Cl)c2c1CCC2	-0.737% (inactive)	–
COc1c(O)c2c(=O)cc(OC)c3c4c(OC)cc(=O)c5c(O)c(OC)c6c(c(c1C[C@@](C)(O)[C@H]6C(C)=O)c23)c54	–	35.5 µM (active)
COc1cccc([C@@H]2Oc3ccc(Br)cc3C(=O)[C@H]2OC(=O)NCc2ccc3c(c2)OCO3)c1	-0.946% (inactive)	–
CCCCC/C=C\C/C=C\C/C=C\CCCCCCC(N)=O	4.71% (inactive)	–
C[C@@H](O)[C@@H]1NC(=O)[C@H](CCCCN)NC(=O)[C@H](Cc2c[nH]c3ccccc23)NC(=O)[C@H](Cc2ccccc2)NC(=O)[C@H](Cc2ccccc2)NC(=O)[C@H](CC(N)=O)NC(=O)[C@H](CCCCN)NC(=O)[C@@H](NC(=O)[C@@H]2CCCN2)CSSC[C@@H](C(=O)N[C@@H](CCCCN)C(=O)O)NC(=O)[C@H](CO)NC(=O)[C@H](CO)NC(=O)[C@H](Cc2ccccc2)NC1=O (H-PCKNFFWKTFSSCK-OH; disulfide 2-13)	-1.87% (inactive)	–
COC(=O)[C@H](CC(C)C)NS(=O)(=O)c1c(F)cccc1F	15.1% (inactive)	–
CC(C)C[C@@H](CC(=O)N[C@@H](CCC(=O)O)CC(=O)O)NC(=O)[C@@H]1CCCC[C@H]1NC(=O)C[C@@H](NC(=O)C[C@H](CO)NC(=O)[C@@H]1CCCC[C@H]1N)C(C)C	-3.83% (inactive)	–
CCCCN1C[C@H](c2ccc(Br)cc2)[C@@H](CC(=O)Nc2ccc(Br)cc2)C1=O	-23.4% (inactive)	–
CN1CCC[C@@H]1CCO[C@](C)(c1ccccc1)c1ccc(Cl)cc1	-29.2% [at 17.8 µM] (inactive)	–
COc1ccc(Nc2ncnc3ccc(OC)cc23)cc1	4.87% (inactive)	–
CCn1ccnc1C[C@@H]1COc2ccccc2O1	inactive	–
CC(C)[C@@H](CC(=O)N[C@@H]1CCNC[C@H]1C(=O)N[C@H](CC(=O)N[C@@H](CCC(=O)O)CC(=O)O)Cc1ccccc1)NC(=O)C[C@H](CO)NC(=O)[C@@H]1CNCC[C@H]1N	-0.433% (inactive)	–
CCC1CN(CCNC(=O)c2ccsc2)Cc2cc(OC)ccc2O1 (stereo not drawn)	-13.6% (inactive)	–
Cc1cnc(C(=O)N2CCOc3ccc(CN4CCCC(C(=O)c5cccnc5)C4)cc3C2)[nH]1 (stereo not drawn)	-5.06% (inactive)	–
CCCCCCCC/C=C\CCCCCCCC(=O)NCC(=O)O	-9.14% (inactive)	–
O=[N+]([O-])c1ccc(CN2CC(N3CC=CC3)CS2(=O)=O)cc1 (stereo not drawn)	14.7% (inactive)	–
C=C(CCN1C=C(C(=O)OCC)C(c2ccccc2)NC1=O)OC (stereo not drawn)	-11% [at 8.59 µM] (inactive)	–
CCCCN1CC(COCc2ccccc2)OCCS1(=O)=O (stereo not drawn)	14.1% (inactive)	–
CC(C)C[C@@H](CC(=O)N[C@@H](CCC(=O)O)CC(=O)O)NC(=O)[C@@H]1CCCC[C@H]1NC(=O)C[C@@H](NC(=O)C[C@H](Cc1c[nH]c2ccccc12)NC(=O)[C@@H]1CCCC[C@H]1N)C(C)C	-0.613% (inactive)	–
Cc1ccc(S(=O)(=O)N2CCC(=O)N([C@H](COCc3ccccc3)Cc3ccccc3)CC2)cc1	-0.656% (inactive)	–

Compound	activity change, negative = inhibition	Potency
CC1=C(/C=C/C(C)=C/C=C/C(C)=C/C=C/C=C(C)/C=C/C=C(C)/C=C/C2=C(C)CCCC2(C)C)C(C)(C)CCC1	9.81% (inactive)	–
COc1ccc(-n2c(CNC(=O)c3cc(C(F)(F)F)ccc3Cl)nnc2SC)cc1	inactive	–
NCCC[C@H](N)CC(=O)N[C@H]1CNC(=O)[C@H]([C@H]2C[C@H](O)NC(N)=N2)NC(=O)/C(=C/NC(N)=O)NC(=O)[C@H](CO)NC(=O)[C@H](CO)NC1=O (β3hOrn-[Dap]SS[ΔAla(Z-3-ureido)][X15]; lactam 1-C)	6.4% (inactive)	–
CC1=C[C@H]2c3ccccc3C[C@H]2CO[C@]12C(=O)N(Cc1ccc(Br)cc1)c1ccccc12	16.7% [at 8.59 µM] (inactive)	–
CNC(=O)C[C@H]1C(=O)N(Cc2ccccc2)C[C@@H]1CSC	7.21% (inactive)	–
CC(C)=CCC[C@]1(C)[C@@H](CC=C(C)C)C[C@@]2(CC=C(C)C)C(=O)[C@]1(C(=O)C(C)C)C(=O)C(CC=C(C)C)=C2O	–	12.6 µM (active)
CCOC(=O)C1=NO[C@@]2(C=C(Br)C(=O)[C@H]3O[C@H]32)C1	-19.1% (inactive)	–
C#C[C@]1(O)CC[C@H]2[C@@H]3CCC4=CC(=O)CC[C@@H]4[C@H]3CC[C@@]21CC	-26.1% (inactive)	–
O=C(C1CCCCC1)N1C[C@H](O)[C@H](n2cc(-c3ccc(F)cc3)nn2)C[C@@H]1c1ccccc1	-16.6% (inactive)	–
CS(=O)(=O)c1ccc(Oc2nccc(-c3c(-c4ccc(F)cc4)ncn3C3CCNCC3)n2)cc1	-23.2% (inactive)	–
Cc1csc(-c2coc3cc(O[C@@H]4O[C@H](CO)[C@@H](O)[C@@H](O)[C@H]4O)ccc3c2=O)n1	28% (inactive)	–
COc1ccc(C2=C(N3CCc4ccccc43)C(=O)NC2=O)cc1	-26.5% (inactive)	–
CCc1cc2c(nc1CC)CCN(CCC(C)=NOC[C@@H](O)COCc1ccco1)C2	3.34% [at 8.59 µM] (inactive)	–
Cc1csc(-c2nc3ccccc3n2C)n1	29.1% (inactive)	–
COC1=C[C@H](C(=O)N[C@H]2CCCC[C@H]2NC(C)=O)[C@H](C)[C@@H](c2ccccc2)CC1=O	-1.51% [at 8.59 µM] (inactive)	–
C=C(C)C1CC=C(CO)CC1 (stereo not drawn)	-12% (inactive)	–
Cc1nc2cc(NC(=O)[C@@H]3C[C@@H](Sc4ccccn4)CN3Cc3ccccc3C)ccc2s1	-6.47% (inactive)	–
CC(O)(COc1ccccc1)c1ccc2c(c1)CN(Cc1cn[nH]c1-c1ccc(F)cc1)CCO2 (stereo not drawn)	-20.1% (inactive)	–
O=Cc1c(Cl)cccc1Cl	-7.53% (inactive)	–
O=C1C(c2ccccn2)=[N+]([O-])c2ccccc21	1.18% (inactive)	–
O=C(Nc1cccc(C(F)(F)F)c1)c1cc(Br)cc(Br)c1O	–	3.98 µM (active)
CCOC(=O)CN1C(=O)NC(CCc2ccccc2)C(C(C)=O)=C1C (stereo not drawn)	-20.9% [at 8.59 µM] (inactive)	–
CC(C)[C@@H](CO[Si](C)(C)C(C)(C)C)N1C[C@@H](N2CCCC2)CS1(=O)=O	-10.9% (inactive)	–
C/C=C(\C)C(=O)OC1C(OC(=O)C2(C)OC2C)c2cc3ccc(=O)oc3cc2OC1(C)C (stereo not drawn)	4.77% (inactive)	–
CCOC(=O)CCN1C(=O)[C@@H]2[C@H]3[C@H](O)[C@H](O)CC(=NOCC(C)C)[C@@H]3CC[C@H]2C1=O	-24.6% [at 8.59 µM] (inactive)	–
c1ccc(CN2CCN(Cc3ccc4c(c3)CN(Cc3c[nH]c5ccccc35)CCO4)CC2)nc1	-8.46% (inactive)	–
